These results are taken from PubChem BioAssay AID651871 (Sanford-Burnham Center for Chemical Genomics, 2012).

Structures are written as SMILES. Where “and” joins values, the source holds several entries; their conditions need not be identical. Equal entries are not always repeated.

The subject of the assay is HL-1. The assay is described as follows: cardiomyocyte survival under oxidative or metabolic stress – cell-based, panel, H9c2 and HL-1, ATP luminescence, set 2, SAR follow-up (AID 651871).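 Also: cells exposed to stressor for 2 h before ATP readout; reference of the scale not given here.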 Conditions: H9c2/HL-1 cardiomyocytes, 2-deoxyglucose stress, with 2-deoxyglucose, run 2, at 79 µM (top of the series).
Take `CCOC(=O)c1cccc(NC(=O)CNC(=O)c2cc(-c3cc(OC)c(OC)c(OC)c3)nc3ccccc23)c1`: the activity (protection/inhibition) amounted to 75.9%.
The same measure for `COc1ccc2c(c1OC)C(=O)N1c3ccccc3C(=O)N(Cc3cccc(Cl)c3Cl)C21` (stereo not drawn): 27.7% and -9.62%.
For the molecule `COc1ccc2nc(-c3cc(OC)c(OC)c(OC)c3)cc(C(=O)NCC(=O)Nc3ccc(C(C)=O)cc3)c2c1`, the activity (protection/inhibition) was determined as 54.8%.
